From PubChem BioAssay (NCI)
Compounds without any hit were thinned out: in the full panel of roughly 83,000, 20% have a hit.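 Cells were grown in 96-well plates and exposed to the test compound at a single concentration for 48 hours; results are reported as percent growth, with values below 10 considered active.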 A number with no mark means an inactive call. The source made the active and inactive calls.

Test system: HL-60(TB) leukemia
Assay: NCI-60 one-dose screen, 48 h (100 = growth as untreated, 0 = no growth, -100 = all killed)
Settings: 10 µM unless noted

Compound: COc1cc([C@H](C)c2ccc3ccccc3c2)cc(OC)c1OC
- growth: -5.85% (active)

Compound: COc1cc(C)cc2oc3oc(=N)c(C(=O)c4ccccc4)cc3c(=O)c12
- growth: 112%

Compound: COc1ccc(CN2C(=O)OC(C)(COC(C)=O)C2=O)cc1 (stereo not drawn)
- growth: 101%

Compound: COc1ccc(/C=N/Nc2c3ccccc3nc3ccccc23)cc1
- growth: 92.9%

Compound: C=CC(C)(O)CCC1C(=C)CCC2C(C)(C)CCCC12C (stereo not drawn)
- growth: 82.1%

Compound: O=C(Nc1cccnc1Nc1ccccc1)c1cn(Cc2cccc(Oc3ccccc3)c2)nn1
- growth: 18.9%

Compound: CN(C)CCCOc1ccc(NC2=C(Cl)C(=O)C(Nc3ccc(OCCCN(C)C)cc3)=C(Cl)C2=O)cc1
- growth: -39.9% (active)

Compound: COc1ccc(/C=C2/CCc3cc4ccc(OC)cc4[o+]c32)c(O)c1
- growth: 60.8%

Compound: CN(C)c1ccc(/C=N/NC(=O)c2cccc3ccccc23)c(Cl)c1
- growth: -2.75% (active)

Compound: O=C(O)C(=Cc1c2ccccc2cc2ccccc12)C(=O)O
- growth: 110%

Compound: Cc1ccc(S(=O)(=O)c2nc(-c3ccccc3)oc2S(C)=O)cc1 (stereo not drawn)
- growth: -47.4% (active)

Compound: COc1ccc(/C=N/NC(=O)Cn2nnc3ccccc32)cc1
- growth: 105%

Compound: CC(=O)c1sc2sc(C(C)=O)c(C)c2c1C
- growth: 90.1%

Compound: CCCCCOC(=O)Nc1nc(=O)n(C2O[C@H](C)[C@@H](O)[C@H]2O)cc1F (stereo partly drawn)
- growth: 92.8%

Compound: CCOC(=O)c1sc(-c2ccc(OS(=O)(=O)c3cccs3)c(C=O)c2)nc1C
- growth: -34.1% (active)

Compound: CC1(C)CC[C@]2(C(=O)Nc3ccccn3)CC[C@]3(C)C(=CC[C@@H]4[C@@]5(C)C/C(=C/c6ccncc6)C(=O)C(C)(C)[C@@H]5CC[C@]43C)[C@@H]2C1
- growth: -0.971% (active)

Compound: COc1ccc(CN2C(=O)C(Cl)=C(Nc3cccc(C(F)(F)F)c3)C2=O)cc1
- growth: 29%

Compound: Nc1cc(O)cc2cccnc12
- growth: 98.5%

Compound: c1ccc2c(c1)oc1cc3c(cc12)nnc1cccn13
- growth: 108%

Compound: CCCCN(CCC)CCCCCCCCCCN1CCCc2ccccc21
- growth: 42.2%

Compound: Cc1ccc2c(c1)C(C)Cc1c(ncnc1-n1cnc3ccccc31)N2C (stereo not drawn)
- growth: -19.1% (active)

Compound: Nc1ccc(N)c2c1C(=O)c1cccc([N+](=O)[O-])c1C2=O
- growth: 17.8%

Compound: COc1ccc(-c2nc(SCC(C)C)nc(Nc3ccc(C(=O)O)cc3)c2C#N)cc1
- growth: 99.7%

Compound: CC1(C)Nc2cccc3c(N=Nc4ccc(N=Nc5ccccc5)c5ccccc45)ccc(c23)N1
- growth: 86.1%

Compound: COc1ccc(Br)c2ccccc12
- growth: 88.4%

Compound: Cc1cnc(Nc2ccc(OCCN3CCCC3)cc2)nc1NCc1ccco1
- growth: 81.2%

Compound: C=C1CC[C@@]2(C#N)[C@H]3[C@H](CC[C@@H]2C)[C@@H](C)C[C@@H](CC(C)(C)C#N)[C@H]13
- growth: 21.8%

Compound: O=C(/C=C/c1ccc(Br)cc1)c1ccc(-n2cc(CN3CCN(c4cc5c(cc4F)c(=O)c(C(=O)O)cn5C4CC4)CC3)nn2)cc1
- growth: 94.3%

Compound: N=C(N)c1ccc(-c2ccc(-c3ccc(-c4cccs4)s3)s2)cc1F
- growth: 99.7%

Compound: COc1cc(/C=N/NC(=O)c2cnn3c2NC(c2ccccc2)C3)cc(OC)c1OC (stereo not drawn)
- growth: 81.1%

Compound: c1ccc(-c2ccc3c(c2)C2(CCNCC2)CN3)cc1
- growth: 93.7%

Compound: CCN(CC)CCCC(C)Nc1ccnc2ccc(Oc3ccccc3)cc12 (stereo not drawn)
- growth: 72.6%

Compound: CCOC1(OCC)OC(c2ccccc2)=C(C#N)C(/C=C\c2ccccc2)C1(OCC)OCC (stereo not drawn)
- growth: 80.1%

Compound: Cc1nc2sc(C(=O)Nc3cccc4ccccc34)c(N)c2cc1C(=O)c1ccccc1
- growth: -50.6% (active)

Compound: CN1CCCN(C(c2ccccc2)c2ccc(Br)cc2)CC1 (stereo not drawn)
- growth: 110%

Compound: Cc1ccc2nc(CN(CCN(Cc3nc4ccc(C)cc4[nH]3)Cc3nc4ccc(C)cc4[nH]3)Cc3nc4ccc(C)cc4[nH]3)[nH]c2c1
- growth: -67.7% (active)

Compound: O=C(c1ccccc1)C(Br)C(Br)c1cccc([N+](=O)[O-])c1 (stereo not drawn)
- growth: -2.38% (active)

Compound: CCOC(=O)c1cnn(CC(O)CC)c1NC(=O)NCc1ccccc1C(F)(F)F (stereo not drawn)
- growth: 76.4%

Compound: Cc1ccc(-c2csc(/N=C3\C(=O)Nc4ccccc43)n2)cc1
- growth: -48% (active)

Compound: CCOC(=O)c1ccc(C(=N)N)cc1
- growth: 103%

Compound: O=C(O)c1cccnc1Br
- growth: 110%

Compound: COc1ccc(/C=N/NC(=O)CN2CCN(c3cc4c(cc3F)c(=O)c(C(=O)O)cn4C3CC3)CC2)cc1O
- growth: 92%

Compound: COc1ccc(CNc2c3ccccc3nc3ccccc23)cc1
- growth: 43%

Compound: CCCCCOC(=O)c1c(C)[nH]c(/C=C2\N=C(c3ccc[nH]3)C=C2OC)c1C
- growth: -14.7% (active)

Compound: O=C(Nc1ccc(F)cc1F)c1cc(Cl)ccc1O
- growth: -31.4% (active)

Compound: O=C(N/N=C/c1ccc(Cl)cc1)c1ccc(NC(=O)c2ccccn2)cc1
- growth: 103%

Compound: Cc1cnc(C(=O)Nc2nc3ccc(S(=O)(=O)Nc4ccc(C(C)(C)C)cc4)cc3[nH]2)cn1
- growth: -18.2% (active)

Compound: C(=C(\C1=NCCN1)n1ccc2ccccc21)/c1ccccc1
- growth: 96.8%

Compound: C=C(COC(C)=O)[C@H]1CC/C(C)=C/CC/C(C)=C/CC[C@@]2(C)O[C@H]2C1
- growth: 103%

Compound: Cc1ccc(N(CSc2ccc(Cl)cc2)CSc2ccc(Cl)cc2)cc1
- growth: -46.7% (active)

Compound: NC(=S)N/N=C\c1nccc2c(C(F)(F)C(F)(F)C(F)(F)F)cccc12
- growth: -49.4% (active)

Compound: Cc1cccc(OCC(O)CN2CCN(c3ccc(Cl)cc3)CC2)c1 (stereo not drawn)
- growth: 97.9%

Compound: CC(C)=CCC[C@H](C)c1ccc(C)c2c1OCN(CCO)C2
- growth: 90.8%

Compound: O=C(N/N=C/c1c[nH]c2ccccc12)c1cc(-c2ccccc2)on1
- growth: 73.4%

Compound: c1cc2ccc3cc2cc1CNCCN1CCNCc2ccc4ccc(cc4c2)CNCCN(CCNC3)CCNCc2ccc3ccc(cc3c2)CNCC1
- growth: -38.7% (active)

Compound: Nc1ncnc2c1N=C(c1ccc(Cl)cc1)CC(c1cccc(Nc3ccnc4cc(Cl)ccc34)c1)N2 (stereo not drawn)
- growth: 55.3%

Compound: CN(C)c1ccc2oc(=O)c3ccccc3c2c1
- growth: 143%

Compound: CCOC(=O)c1cnc2c(C)cc(C)cc2c1NCCCN(C)C
- growth: 9.86% (active)

Compound: O=C1CCn2c1c(O)c1ccccc1c2=O
- growth: 110%

Compound: COc1cc(/C=C/c2nnc(-c3cc(-c4ccccc4)n[nH]3)o2)cc(OC)c1OC
- growth: 75.1%

Compound: CC(C)(C)N1CCC1C(N)=O (stereo not drawn)
- growth: 92.4%

Compound: CC(C)(C)[Si](C)(C)OC1[C@@H](O[Si](C)(C)C(C)(C)C)[C@@H](CNC(=O)NC(=O)NC(=O)CI)O[C@H]1n1cnc2c(NC(=O)Nc3ccccc3)ncnc21 (stereo partly drawn)
- growth: -67.1% (active)

Compound: O=C(c1ccccc1)N(C(=S)NCCc1ccc(Cl)cc1)c1ccccc1
- growth: 54.4%

Compound: CCSc1ccc([C@@H]2[C@@H](N)C(=O)N2c2cc(OC)c(OC)c(OC)c2)cc1
- growth: -40.5% (active)

Compound: CC(C)(C)n1cc(-c2ccnc(NCCNS(=O)(=O)c3ccc(Br)cc3)c2)c(-c2cccc(O)c2)n1
- growth: -8.19% (active)

Compound: N#Cc1c(NC(=O)c2cccs2)[n+]([O-])c2cc(C(F)(F)F)ccc2[n+]1[O-]
- growth: 89%

Compound: Nc1cccc(-c2ccc(COc3ccc(CC4SC(=O)NC4=O)cc3)cc2)c1 (stereo not drawn)
- growth: 43.4%

Compound: CC1=CC=C(NC(=O)/C=C/c2ccccc2)CC1Nc1nccc(-c2cccnc2)n1 (stereo not drawn)
- growth: -0.0857% (active)

Compound: CC(Cc1cccc(C(F)(F)F)c1)NCCOC(=O)c1ccccc1 (stereo not drawn)
- growth: 102%

Compound: CCOc1ccccc1/C=N/Nc1nc2ccccc2o1
- growth: 98.6%

Compound: Nc1nc(N)c2c(n1)NC(c1ccc(Cl)cc1)C1CCc3ccccc3C1=N2 (stereo not drawn)
- growth: 13.5%

Compound: O=C1c2cccnc2C(=O)c2nc3cc(N4CCN(C5CC5)CC4)ccc3nc21
- growth: -43.1% (active)

Compound: Clc1ccc(-c2nnc(Cn3ccnc3)o2)cc1
- growth: 93.8%

Compound: C=CCCCCCCCCCOC(C)=O
- growth: 120%

Compound: Clc1ccc(-c2nc(-c3c[nH]c4ncccc34)cs2)cc1
- growth: 87.4% [100 µM]

Compound: Cn1c(-c2c(N)n(Cc3cccnc3)c3nc(C#N)c(C#N)nc23)nc2ccccc21
- growth: 50.3%

Compound: COc1ccc(-c2nc3ncccn3c2/C=C/C(=O)c2cc(OC)c(OC)c(OC)c2)cc1
- growth: 1.2% (active)

Compound: O=C1C(Br)=CC2C1C1C3CCC3C2(Br)C12OCCO2 (stereo not drawn)
- growth: -6.23% (active)

Compound: O=C(NNc1ccc(-c2ccccc2)nn1)c1ccc(F)cc1
- growth: 96.7%

Compound: COc1ccc(/C=C(\C#N)n2nc3cccc(F)c3n2)cc1
- growth: 82%

Compound: NC(=O)c1cc(I)ccc1NC(=O)/C=C/c1ccccc1Cl
- growth: -34.5% (active)

Compound: Cc1cc(Nc2nc(-c3ccc(F)cc3)nc3ccccc23)n[nH]1
- growth: 39%

Compound: OC(CCN1CCCC1)(c1ccccc1)C1CCCCC1 (stereo not drawn)
- growth: 119%

Compound: Cc1nn(-c2ccccc2)c2nc3c(c(-c4ccc(Cl)cc4)c12)CNC1(CCSCC1)N3
- growth: 72.9%

Compound: O=C(O)CCC/C=C\C[C@H]1C=CC(=O)/C1=C/C[C@@H](O)CCc1cccc(C(F)(F)F)c1
- growth: -11.7% (active)

Compound: COc1cc(-c2ccc(-c3ccc(C(=N)N)nc3)s2)cc(OC)c1OC
- growth: -40.6% (active)

Compound: COC(=O)/C=C1\S/C(=N\NC(=O)c2cc3ccc2/C=C\c2ccc(cc2)/C=C\3)N(Cc2ccccc2)C1=O
- growth: -5.46% (active)

Compound: COc1ccc(-c2nc(SCCC(C)C)nc(N/N=C\c3cccc(Cl)c3)c2C#N)cc1
- growth: 82%
